Measurements as given in paper PMC7826789 (International Journal of Molecular Sciences, 2021).

Experiments:
Details in all cases: Compound Concentration (nM):1000
LRRK2 = system: LRRK2
LTK = system: LTK
LYN = system: LYN
LZK = system: T1, LZK
T1 construct: gene MAP3K13

MAK = system: MAK
MAP3K15 = system: MAP3K15
MAP3K1 = system: MAP3K1
MAP3K2 = system: MAP3K2
MAP3K3 = system: MAP3K3
MAP3K4 = system: MAP3K4
MAP4K2 = system: MAP4K2
MAP4K3 = system: MAP4K3
MAP4K4 = system: MAP4K4
MAP4K5 = system: MAP4K5
MAPKAPK2 = system: MAPKAPK2
MAPKAPK5 = system: MAPKAPK5
MARK1 = system: MARK1
MARK2 = system: MARK2
MARK3 = system: MARK3
MARK4 = system: MARK4
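Also: KINOMEscan scanMAX binding as percent activity remaining versus control; lower means stronger binding.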

Compound	Percent Control (LRRK2) [%]	Percent Control (LTK) [%]	Percent Control (LYN) [%]	Percent Control (LZK) [%]	Percent Control (MAK) [%]	Percent Control (MAP3K15) [%]	Percent Control (MAP3K1) [%]	Percent Control (MAP3K2) [%]	Percent Control (MAP3K3) [%]	Percent Control (MAP3K4) [%]	Percent Control (MAP4K2) [%]	Percent Control (MAP4K3) [%]	Percent Control (MAP4K4) [%]	Percent Control (MAP4K5) [%]	Percent Control (MAPKAPK2) [%]	Percent Control (MAPKAPK5) [%]	Percent Control (MARK1) [%]	Percent Control (MARK2) [%]	Percent Control (MARK3) [%]	Percent Control (MARK4) [%]
CC1=C(C(=O)Nc2ccc3[nH]ncc3c2)C(c2ccc3ccccc3c2)CC(=O)N1 (centres unmarked) [GSK270822A]	100	100	66	72	100	73	68	60	84	100	100	90	79	93	97	96	91	95	100	76
COc1ccccc1-c1cc(/C=C2\C(=O)Nc3ncc(Br)cc32)cc(Br)c1O [GW442130X]	100	100	100	84	100	89	99	100	100	100	89	100	96	94	100	100	81	100	100	100
CN(C)c1cc2c(Nc3ccc4c(cnn4Cc4ccccc4)c3)ncnc2cn1 [GW282974X]	97		89	100	98	100		90	73	88	92	100	76	98	69	90	100	97	100	90
NS(=O)(=O)c1ccc(Nc2ncc(-c3ccccc3)o2)cc1 [GW572399X]	76	100	100	100	100	99	59	87	100	100	82	100	100	100	100	100	100	100	94	100
Cl.O=C(O[C@H]1CN[C@H](C#Cc2cc3ncnc(Nc4ccc5c(cnn5Cc5ccccc5)c4)c3s2)C1)N1CCOCC1 [GSK200398A]	97	85	76	100	100	95	56	97	89	82	98	100	83	92	72	90	100	87	83	100
NS(=O)(=O)c1ccc(N/N=C2\C(=O)Nc3ccc(C(=O)NCc4ccncc4)cc32)cc1 [GW300657X]	69	100	81	72	100	80	67	87	72	99	84	99	88	96	100	89	100	91	63	91
Nc1ncnc2occ(-c3ccc(NC(=O)Nc4cc(C(F)(F)F)ccc4F)cc3)c12 [GW770249X]	77	4.5	29	100	100	100	51	91	91	94	27	29	56	11	100	100	83	94	71	94
CN1CCN(C(=O)c2ccc(NC(=O)Nc3ccc(N(C)c4ccnc(Nc5ccc(CS(C)(=O)=O)cc5)n4)cc3)cc2)CC1.Cl [GW830263A]	74	85	71	70	64	86	83	38	57	4	43	25	33	32	100	84	44	84	43	92
COc1ccc2c(-c3ccnc(Nc4cccc(OC(F)(F)F)c4)n3)cnn2n1 [GW810372X]	72	100	100	100	100	100	70	96	90	71	94	100	100	100	100	100	100	100	100	82
COc1cc2ncn(-c3cc(O[C@H](C)c4ccccc4Cl)c(C(N)=O)s3)c2cc1OC [GSK237701A]	70	26	81	70	100	100	2.6	84	83	100	50	33	90	7.5	100	100	77	100	100	74
Cl.O=C(Nc1ccc(Oc2ccc3[nH]c(NC(=O)c4ccccc4)nc3c2)cc1)Nc1cc(C(F)(F)F)ccc1F [GW709042A]	39	9.5	72	100	100	100	57	100	84	100	88	100	100	99	100	100	61	100	91	76
NS(=O)(=O)c1ccc(N/N=C2\C(=O)Nc3ccc(C(=O)NCCc4c[nH]cn4)cc32)cc1 [GW300660X]	78	100	100	100	100	100	47	82	96	100	71	86	100	100	100	100	90	100	100	100
COc1ccc2[nH]c3c4[nH]c5ccc(OC)cc5c4c4c(c3c2c1)C(=O)NC4=O [GW296115X]	2.8	58	69	77	82	64	71	85	59	100	75	73	2.7	51	100	90	100	71	83	100
Cl.O=S1CCN(Cc2ccc(-c3ccc4ncnc(Nc5ccc(OCc6ccccc6)c(F)c5)c4c3)o2)CC1 [GW576924A]	98	100	100	100	100	94	81	100	100	100	100	100	91	100	80	98	91	100	100	89
COc1ccc2cc(-c3c(-c4ccncc4)nc(-c4ccc(S(C)(=O)=O)cc4C)n3C)ccc2c1 [SB-633825]	96	23	66	65	86	83	60	60	79	90	93	93	39	91	100	95	88	93	100	71
COc1ccc(COc2ccc(Cc3cnc(N)nc3N)cc2OC)cc1 [GW632580X]	83	86	100	77	89	95	65	97	91	90	97	82	100	99	95	97	83	93	66	57
NS(=O)(=O)c1ccc(N/N=C2\C(=O)Nc3ccc(Cl)cc32)cc1 [GW280670X]	72	100	90	100	100	100	63	100	100	100	90	94	99	100	100	100	100	100	100	94
O=C1Nc2ccc(C(=O)c3ccco3)cc2C1=Cc1cc(Cl)c(O)c(Cl)c1 [GW406108X]	13	93	86	94	100	90	63	96	78	100	90	100	50	99	100	100	63	75	100	100
COc1cccc(-n2ncc3c(N/N=C/c4ccncc4)ncnc32)c1 [GW784752X]	91	100	58	100	100	97	70	100	84	89	95	100	96	100	88	89	100	100	100	84
COc1cc(C)c(N(C)C(=O)CN(C)C)cc1Nc1nc(Nc2cccc(F)c2C(N)=O)c2cc[nH]c2n1 [GSK2219385]	11	74	100	80	100	98	83	93	67	90	100	100	100	100	83	92	100	95	89	89
